The text below walks through data of PubChem BioAssay (NCI).

Some test systems named below: SK-MEL-2 melanoma; EKVX NSCLC; SN12C renal; UO-31 renal; TK-10 renal; ACHN renal; CAKI-1 renal; A498 renal; CCRF-CEM leukemia; MOLT-4 leukemia; SR leukemia; RPMI-8226 leukemia; OVCAR-8 ovarian; OVCAR-5 ovarian; OVCAR-4 ovarian; SK-OV-3 ovarian; IGROV1 ovarian; OVCAR-3 ovarian; HS 578T breast; NCI/ADR-RES ovarian.
What all share (assay): NCI-60 one-dose screen, 48 h (100 = growth as untreated, 0 = no growth, -100 = all killed)
Settings in all cases: 10 µM unless noted

The structures appear in SMILES notation. This is part of a sample that, as a whole, favours compounds with a hit. Of some 83,000 tested, about 20% had one in any assay.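 Results are percent growth after 48 hours of single-concentration exposure. 100 means growth as in untreated cells, lower positive values show inhibition; negative values down to -100 show cell death.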 A number with no mark means an inactive call. Active and inactive are the calls of the source. How the source made its calls: active means growth percent below 10; inactive means the rest.

In the case of `[2H]C([2H])([2H])Oc1ccc(F)cc1/C=C/C(=O)/C=C(O)/C=C/c1cc(F)ccc1OC([2H])([2H])[2H]`, the growth is 98.2% in the test with SK-MEL-2 melanoma; 107% in the test with EKVX NSCLC; 90.7% in the test with SN12C renal; 91.5% with UO-31 renal; 121% in the test on TK-10 renal; 106% with ACHN renal. The growth in the test on CAKI-1 renal was 93.6%; with A498 renal, 99.4%; with CCRF-CEM leukemia, 86.9%; with MOLT-4 leukemia it was 75.1%; in the test on SR leukemia it was 69.4%; in the test with RPMI-8226 leukemia, 90%. Also, the growth with OVCAR-8 ovarian is 88.8%; in the test on OVCAR-5 ovarian it was 111%; in the test with OVCAR-4 ovarian, 84.3%; in the test on SK-OV-3 ovarian, 104%; in the test with IGROV1 ovarian it was 105%; in the test with OVCAR-3 ovarian, 95.6%. Besides, the growth in the test with HS 578T breast was 104%; in the test with NCI/ADR-RES ovarian, 89.9%.

Regarding `COc1ccc(C(=S)N2CCN(c3ccc(Cl)cc3)CC2)cc1`, the growth is 97.7% in the test on SK-MEL-2 melanoma; 130% with EKVX NSCLC; 85.4% with SN12C renal; 81.9% in the test with UO-31 renal; 101% in the test with TK-10 renal; 94.8% in the test with ACHN renal. Also, the growth is 105% with CAKI-1 renal; 107% in the test with A498 renal; 90.3% with CCRF-CEM leukemia; 76.8% with MOLT-4 leukemia; 90.5% in the test with SR leukemia; 94% with RPMI-8226 leukemia. The growth in the test with OVCAR-8 ovarian was 98.2%; in the test on OVCAR-5 ovarian it was 93.8%; in the test on OVCAR-4 ovarian, 102%; with SK-OV-3 ovarian, 98.5%; in the test on IGROV1 ovarian it was 109%; with OVCAR-3 ovarian, 114%. Further, the growth in the test on HS 578T breast was 105%; in the test with NCI/ADR-RES ovarian it was 97.6%.

Take `O=S(=O)(NCCNc1nccc(-c2c(-c3cccc(O)c3)nc3occn23)n1)c1ccc(Br)cc1`: the growth with SK-MEL-2 melanoma is 29.1%; in the test on EKVX NSCLC, 62.1%; in the test with SN12C renal it was 35.6%; in the test with UO-31 renal, 30.8%; in the test with TK-10 renal, 69.8%; in the test on ACHN renal, 29.8%. For the same compound, the growth with CAKI-1 renal is 20.2%; in the test on A498 renal, 39.7%; in the test with CCRF-CEM leukemia, 14.6%; with MOLT-4 leukemia, 10.2%; in the test with SR leukemia it was 7.33% (active); in the test with RPMI-8226 leukemia, 29.8%. Further, the growth in the test with OVCAR-8 ovarian was 31.3%; in the test on OVCAR-5 ovarian, 51%; with OVCAR-4 ovarian it was 36.8%; in the test on SK-OV-3 ovarian, 29.4%; in the test on IGROV1 ovarian, 4.48% (active); with OVCAR-3 ovarian, 36%. In addition, the growth in the test on HS 578T breast was 21.8%; in the test with NCI/ADR-RES ovarian, 99.7%.

As to `CCCC(CC)(C(=O)Nc1ccc2nc(C)cc(N)c2c1)C(=O)Nc1ccc2nc(C)cc(N)c2c1`, the growth is 108% in the test on SK-MEL-2 melanoma; 101% in the test on EKVX NSCLC; 105% in the test with SN12C renal; 90.1% with UO-31 renal; 96.5% with TK-10 renal; 105% in the test on ACHN renal. Moreover, the growth in the test with CAKI-1 renal was 91.9%; with A498 renal, 104%; in the test on CCRF-CEM leukemia, 99.9%; with MOLT-4 leukemia, 98.8%; in the test on SR leukemia, 96.1%; with RPMI-8226 leukemia it was 100%. In addition, the growth was 103% in the test with OVCAR-8 ovarian; 85.1% in the test with OVCAR-5 ovarian; 83.8% in the test with OVCAR-4 ovarian; 93.1% in the test on SK-OV-3 ovarian; 111% with IGROV1 ovarian; 108% in the test on OVCAR-3 ovarian. For the same compound, the results for the growth with HS 578T breast and with NCI/ADR-RES ovarian were 106% and 109%, respectively.

With `Cc1ccc(-c2nc(/C=C3/C(=O)Nc4ccc(F)cc43)c3ccccn23)cc1`, the growth with SK-MEL-2 melanoma was 31.9%; with EKVX NSCLC, 87.2%; in the test on SN12C renal, 88.2%; with UO-31 renal, 70.2%; in the test on TK-10 renal it was 89.2%; in the test on ACHN renal, -3.57% (active). The growth with CAKI-1 renal is 60.5%; with A498 renal it was 97.7%; in the test with CCRF-CEM leukemia, 77.4%; with MOLT-4 leukemia, 77.7%; in the test on SR leukemia, 58%; in the test on RPMI-8226 leukemia it was 89.7%. For the same compound, the growth with OVCAR-8 ovarian was 69.6%; in the test on OVCAR-5 ovarian, 69.2%; in the test with OVCAR-4 ovarian, 63.4%; in the test with SK-OV-3 ovarian, 98%; with IGROV1 ovarian, 55%; in the test with OVCAR-3 ovarian, 110%. Moreover, the growth in the test with HS 578T breast is 99.2%; in the test on NCI/ADR-RES ovarian, 85.3%.

As for `COc1cnc2c(c1)C(=O)c1c-2n(CCCCl)c(=O)c2ccncc12`, the growth in the test with SK-MEL-2 melanoma was 102%; in the test on EKVX NSCLC, 79.1%; with SN12C renal, 70.4%; with UO-31 renal, 41.4%; in the test with TK-10 renal, 87.3%; with ACHN renal it was 37.3%. The growth with CAKI-1 renal is 35.7%; in the test with A498 renal it was 73.2%; with CCRF-CEM leukemia, 34.6%; in the test on MOLT-4 leukemia it was 26.2%; in the test on SR leukemia, 17.1%; with RPMI-8226 leukemia, 41.9%. For the same compound, the growth in the test with OVCAR-8 ovarian is 66.2%; in the test with OVCAR-5 ovarian, 116%; with OVCAR-4 ovarian, 66.2%; in the test on SK-OV-3 ovarian it was 89.3%; in the test with IGROV1 ovarian it was 55.5%; in the test on OVCAR-3 ovarian, 2.98% (active). Besides, the growth with HS 578T breast is 84.3%; with NCI/ADR-RES ovarian, 59%.

For the compound `Nc1ncnc2c1N=C(c1ccc3c(c1)OCO3)CC(c1cccc(Nc3ccnc4cc(C(F)(F)F)ccc34)c1)N2` (stereo not given), the growth in the test with SK-MEL-2 melanoma is 88%; in the test with EKVX NSCLC, 89.5%; in the test on SN12C renal, 75.5%; in the test with UO-31 renal, 76.9%; with TK-10 renal, 99%; in the test with ACHN renal it was 98.3%. For the same compound, the growth with CAKI-1 renal is 78.4%; in the test with A498 renal it was 74.5%; with CCRF-CEM leukemia, 64.8%; with MOLT-4 leukemia, 93.5%; with SR leukemia it was 23.3%; with RPMI-8226 leukemia it was 5.05% (active). The growth in the test with OVCAR-8 ovarian is 67.7%; with OVCAR-5 ovarian, 108%; in the test with OVCAR-4 ovarian, 89.2%; in the test on SK-OV-3 ovarian, 80.2%; with IGROV1 ovarian, 84.2%; with OVCAR-3 ovarian, 95.1%. In addition, the growth is 85.8% in the test on HS 578T breast and 88.3% with NCI/ADR-RES ovarian.

As for `C[n+]1ccc(CCc2c[nH]c3ccccc23)cc1`, the growth with SK-MEL-2 melanoma is 81.7%; in the test with EKVX NSCLC, 53.9%; in the test with SN12C renal, 93.7%; with UO-31 renal, 76.7%; with TK-10 renal it was 81.2%; in the test on ACHN renal, 90.9%. Also, the growth with CAKI-1 renal is 92.6%; with A498 renal, 71.9%; with CCRF-CEM leukemia, 101%; in the test on MOLT-4 leukemia it was 90.5%; with SR leukemia it was 83.8%; in the test on RPMI-8226 leukemia, 94%. Moreover, the growth in the test on OVCAR-8 ovarian is 107%; in the test with OVCAR-5 ovarian it was 86.5%; in the test on OVCAR-4 ovarian, 99.4%; in the test on SK-OV-3 ovarian, 77.3%; in the test on IGROV1 ovarian it was 87.7%; in the test with OVCAR-3 ovarian, 107%. Also, the growth was 104% in the test on HS 578T breast and 105% in the test on NCI/ADR-RES ovarian.
